Assay results as given in PubChem BioAssay (NCATS).
Inconclusive results are not listed. The source made the active and inactive calls. Unless noted, calls follow the shape of the full dose curve.

What was measured:
[1] = qHTS Assay for Identifying Gametocytocidal Compounds (AID 743244; active = well fitted curve in the direction sought with a large enough effect; an effect the other way counts as inactive or inconclusive;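 also: % is scaled to controls: 0 for no effect and ±100 for the full control effect; actives lower the fluorescent signal which means gametocytes are killed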); settings: P. falciparum 3D7 stage III-V gametocytes, alamarBlue, 72 h; max response: stronger effect = lower value
Summary of the method: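 P. falciparum 3D7 stage III–V gametocytes (20,000 cells/well) were exposed to compounds for 72 h at 37 °C, 5% CO2. AlamarBlue was then added for 24 h; decreased resorufin fluorescence (Ex 525/Em 598 nm) indicated loss of viability.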

[2] = P-glycoprotein substrates identified in KB-8-5-11 adenocarcinoma cell line, qHTS therapeutic library screen (AID 1346987; active = well fitted curve in the direction sought with a large enough effect; an effect the other way counts as inactive or inconclusive; also: potency is read from the fitted curve at half-maximal effect; nearly all actives have a fitted effect of over 65% in size)
Summary of the method: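 Compounds are pinned in dose-response onto KB-8-5-11 cells (500 cells/well, colchicine-free medium) and left 72 h at 37 degree C. CellTiter-Glo luminescence then yields AC50 values.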

[3] = Primary qHTS for inhibitors of SARS-S pseudo-typed particle cell entry (AID 1479145); also: nearly all actives have a fitted effect of over 45% in size
[4] = Primary qHTS for Huh7 cytotoxicity: counterscreen for inhibitors of MERS-S pseudotyped particle cell entry (AID 1479147); settings: outcome: dose series up to 57.1 µM unless noted; also: % is scaled to controls: 0 for no effect and ±100 for the full control effect
[5] = Primary qHTS for inhibitors of MERS-S pseudo-typed particle cell entry (AID 1479149); also: nearly all actives have a fitted effect of over 60% in size
[6] = Primary qHTS for Vero E6 cytotoxicity: counterscreen for inhibitors of SARS-S pseudo-typed particle cell entry (AID 1479150); settings: outcome: dose series up to 57.1 µM unless noted
[7] = Cytotoxicity counterscreen for inhibitors of SARS-CoV-2 cell entry (AID 1645845); also: nearly all actives have a fitted effect of over 50% in size
Summary of the method: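 Counterscreen run in the same HEK293-ACE2 line as the pseudotyped-particle entry assay, without particles. Viability after 48 h at 37 C was read as ATP luminescence, scaled between cell-containing and cell-free wells.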

[8] = Primary qHTS to identify inhibitors of SARS-CoV-2 cell entry (AID 1645846); settings: activity change, negative = inhibition: at 57.1 µM (top of the series) unless noted; also: nearly all actives have a fitted effect of over 45% in size
Summary of the method: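 Using luciferase-reporting pseudoviruses carrying Wuhan-Hu-1 spike, the screen tracks entry into stably ACE2-expressing cells over 48 hr. Activity is expressed relative to spike particles versus particles lacking any fusion protein.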

[9] = biological target: Glutathione peroxidase 1 (Homo sapiens) (UniProt P07203); assay: Primary qHTS Assay for Inhibitors of Recombinant Selenoprotein Glutathione Peroxidase 1 (GPX1) (AID 1845191; active = well fitted curve in the direction sought with a large enough effect; an effect the other way counts as inactive or inconclusive; also: nearly all actives have a fitted effect of over 65% in size)
Chain of Glutathione peroxidase 1 (Homo sapiens) (P07203 whole entry, looked up): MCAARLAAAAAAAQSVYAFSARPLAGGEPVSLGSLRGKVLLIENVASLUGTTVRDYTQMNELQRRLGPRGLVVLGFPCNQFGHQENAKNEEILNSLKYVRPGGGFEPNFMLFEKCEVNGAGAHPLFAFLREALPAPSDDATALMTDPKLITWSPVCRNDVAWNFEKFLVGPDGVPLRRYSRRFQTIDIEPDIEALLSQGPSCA
Summary of the method: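 GR-coupled readout: NADPH consumption tracked by fluorescence, ex 340/em 450 nm, at t=0 and after 15 min at RT. Final mix 10 nM GPX1, 1 mM GSH, 0.5 mM CHP, 0.5 mM NADPH, 100 nM GR, 0.01% BSA, following 30 min enzyme–compound preincubation.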

[10] = biological target: Phospholipid hydroperoxide glutathione peroxidase GPX4 (Homo sapiens) (UniProt P36969); assay: Primary qHTS Assay for Inhibitors of Recombinant Selenoprotein Glutathione Peroxidase 4 (GPX4) (AID 1845192; active = well fitted curve in the direction sought with a large enough effect; an effect the other way counts as inactive or inconclusive; also: nearly all actives have a fitted effect of over 65% in size)
Chain of Phospholipid hydroperoxide glutathione peroxidase GPX4 (Homo sapiens) (P36969 whole entry, looked up): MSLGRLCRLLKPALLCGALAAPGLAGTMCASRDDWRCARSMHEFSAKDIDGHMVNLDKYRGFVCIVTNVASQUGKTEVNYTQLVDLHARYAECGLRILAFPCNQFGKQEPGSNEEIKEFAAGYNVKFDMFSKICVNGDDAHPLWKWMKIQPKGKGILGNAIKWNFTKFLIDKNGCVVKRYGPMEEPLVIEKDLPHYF
Summary of the method: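 Steps: GPX4 plus compound, 30 min RT; add GR/GSH/NADPH master mix; start with cumene hydroperoxide; read 340/450 nm fluorescence at 0 and 15 min. Finals were 200 nM GPX4, 1 mM GSH, 0.5 mM CHP, 0.5 mM NADPH, 100 nM GR.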

C[C@]12CC[C@H]3[C@@H](CCC4=CC(=O)CC[C@@]43C)[C@@H]1CC[C@@H]2OC(=O)CCc1ccccc1
-18.9%: activity change, negative = inhibition [8]
inactive: max response [1] 3.81% | Potency [3] | outcome [4] | Potency [5] | outcome [6] | Potency [7] | Potency [9] | Potency [10]
active: Potency [2] 10 µM
